# Records with an inconclusive call do not appear. Calls of active or inactive are those of the source. The calls were made as follows: active = hit-call score of the fitted dose curve at least 0.9, where 1 is the maximum; inconclusive = response in the unintended direction; inactive = score below 0.9.
# Test system: frog Peroxisome Proliferator-activated Receptor-alpha (PPARa), gene 398843
# Test: ATG_frPPARa_EcoTox2: Attagene TRANS-FACTORIAL EcoTox-2 HepG2 Assay for frog Peroxisome Proliferator-activated Receptor-alpha (PPARa)
# Experimental: ATG_EcoTox2 is a cell-based, multiplexed assay created by modifying the existing Attagene TRANS-FACTORIAL system to include a panel of nuclear receptors from some or all the following species: human (Homo sapiens), african clawed frog (Xenopus laevis), rainbow trout (Oncorhynchus mykiss), japanese medaka (Oryzias latipes), and zebrafish (Danio rerio). The ECOTOX2-FACTORIAL format uses HepG2, a human liver cell line, with measurements taken at 24 hours after chemical dosing in a 24-well plate. ATG_frPPARa_EcoTox2 is one of 29 assay components calculated in the ATG_EcoTox2 assay. It is designed to make measurements of mRNA induction, a form of inducible reporter, as detected with fluorescence intensity signals by Reverse transcription polymerase chain reaction (RT-PCR) and Capillary electrophoresis technology.The assay endpoint ATG_frPPARa_EcoTox2 was analyzed in the positive analysis fitting direction relative to DMSO as the negative control and baseline of activity. Using a type of inducible reporter, measures of mRNA for gain-of-signal activity can be used to understand the reporter gene at the transcription factor-level as they relate to the gene PPARa. Furthermore, this assay endpoint can be referred to as a primary readout, because this assay has produced multiple assay endpoints where this one serves a reporter gene function. To generalize the intended target to other relatable targets, this assay endpoint is annotated to the nuclear receptor intended target family, where the subfamily is non-steroidal.
# Human liver HepG2 cells are transiently transfected with multiple reporter transcription units (MRTUs) in 6-well plates using FuGene 6 reagent (Roche; 3 ml FuGene/1 mg DNA). The MRTU constructs are regulated by a cis-regulating element (promoter). Each RTU expresses a GAL4-UAS that regulates the transcription of a nearby target reporter gene sequence. A major difference between the CIS and TRANS system is that in CIS activities of endogenous TFs are measured, whereas the TRANS assay evaluates changes in activities of exogenous, chimeric NR-Gal4 proteins. […] At the end of 24 hour incubation, total RNA was isolated using TriZol reagent (Invitrogen). The isolated RNA is then reverse-transcribed using oligo(dT) primer and Mo-MLV reverse transcriptase (Invitrogen) with DNAse I (Ambion) treatment for 30 min. The one-tenth of the produced cDNA was amplified by PCR using Taq DNA polymerase (Invitrogen) and two reporter sequence-specific primers. The PCR products were fluorescently labeled by primer extension with 6-arboxyfluorescein (6-FAM) 5'-labeled reporter sequence-specific primer (2 min at 95 C, 20 s at 68 C and 10 min at 72 C) and these products were digested with 5U of HpaI (New England Biolabs) for 2h at 37 C. The fragments were purified using Qiaquick PCR columns (Qiagen), analyzed on an ABI 3130xL genetic analyzer (Applied Biosystems) with peak positions identified by using a set of X-rhodamine (ROX)-labeled MapMarker1000 molecular weight standards (BioVentures). The raw capillary electrophoresis data was processed using Attagraph software (Attagene).
SMILES,outcome,AC50
CC(c1cc2ccccc2s1)N(O)C(N)=O (stereo not drawn),inactive,
CC(C)(Oc1ccc(Cl)cc1)C(=O)O,inactive,
CC(C)OC(=O)C(C)(C)Oc1ccc(C(=O)c2ccc(Cl)cc2)cc1,inactive,
Cc1c(C)c2c(c(C)c1O)CCC(C)(COc1ccc(CC3SC(=O)NC3=O)cc1)O2 (stereo not drawn),inactive,
Cc1ccc(C)c(OCCCC(C)(C)C(=O)O)c1,,50 µM (active)
C[C@]12C=CC(=O)C=C1CC[C@@H]1[C@@H]2C(=O)C[C@@]2(C)[C@H]1CC[C@]2(O)C(=O)CO,inactive,
C[C@@H]1C[C@H]2[C@@H]3CCC4=CC(=O)C=C[C@]4(C)[C@@]3(F)[C@@H](O)C[C@]2(C)[C@@]1(O)C(=O)COP(=O)(O)O,inactive,
C=C(c1ccc(C(=O)O)cc1)c1cc2c(cc1C)C(C)(C)CCC2(C)C,inactive,
CC(C)(Oc1ccc(CCNC(=O)c2ccc(Cl)cc2)cc1)C(=O)O,,23.6 µM (active)
Cc1nc(-c2ccc(C(F)(F)F)cc2)sc1C(=O)NCc1ccc(OC(C)(C)C(=O)O)cc1,,0.0823 µM (active)
CN(CCOc1ccc(CC2SC(=O)NC2=O)cc1)c1ccccn1 (stereo not drawn),,8.4 µM (active)
Cc1cccc(Nc2cc(Cl)nc(SCC(=O)O)n2)c1C,,11.9 µM (active)
CC(C)(Oc1ccc(C2CC2(Cl)Cl)cc1)C(=O)O (stereo not drawn),,113 µM (active)

# Reference: PubChem BioAssay AID2284344 (EPA ToxCast)
